The record followed here is PubChem BioAssay (EPA / NIEHS).

Molecules are shown by their SMILES. Several values for one entry are separate records, joined by “and”; a condition that tells them apart may be missing. Equal entries are not always repeated. Activity calls are given as the source filed them. How the source made its calls: active means hit-call score of the fitted dose curve at least 0.9, where 1 is the maximum; inactive means score below 0.9.

Read-out in the test: Urokinase-type plasminogen activator receptor (uPAR), PLAUR (gene 5329)
As to the kind of experiment: BSK_4H_uPAR: BioMAP Diversity Plus: 4H Assay for Urokinase-type plasminogen activator receptor (uPAR) Biomarker Activity (AID 2283030). Conditions: primary human endothelial cells (HUVEC); actives raise or lower the signal. On the procedure:
BSK_4H is a cell-based, multiplexed-readout assay that uses umbilical vein endothelium, a human vascular primary cell, with measurements taken at 24 hours after chemical dosing in a 96-well plate.BSK_4HAR is an assay component measured in the BSK_4H assay. It measures uPAR antibody related to regulation of gene expression using ELISA technology.Data from the assay component BSK_4HAR was analyzed into 1 assay endpoint. This assay endpoint, BSK_4HAR, was analyzed with bidirectional fitting relative to DMSO as the negative control and baseline of activity. Using a type of binding reporter, gain or loss-of-signal activity can be used to understand changes in the signaling as they relate to the gene PLAUR. Furthermore, this assay endpoint can be referred to as a primary readout, because this assay has produced multiple assay endpoints where this one serves a signaling function. To generalize the intended target to other relatable targets, this assay endpoint is annotated to the cytokine intended target family, where the subfamily is plasmogen activator.
The levels of cell surface (or secreted, indicated by the prefix "s") biomarker endpoints were measured by ELISA. Overt cytotoxicity to cells in confluent adherent cultures (all systems other than the BT system) was assessed by measuring total protein levels using sulforhodamine B (SRB) staining in parallel cultures at the time of biomarker measurements, indicated as SRB endpoints. For proliferation assays for adherent cell types, individual cell types are cultured at sub-confluence and relative cell numbers quantified by SRB staining at time points optimized for each system (48 h: 3C and CASM3C systems; 72 h: BT and HDF3CGF systems; 96 h: SAg system). SRB was performed by staining cells with 0.1% SRB after fixation with 10% TCA and reading wells at 560 nm.Viability and proliferation of PBMC (T cells) was quantified by Alamar Blue reduction for the SAg and BT systems. For PBMC viability (referred to as PBMC Cytotoxicity within the assay endpoint names), cells were plated (75,000/well in a 96-well plate) and then chemical samples added for 1 h before addition of activators, SEB and TSST-1 (20 ng/mL final concentration each). Cells were incubated for 90 h. Then, Alamar Blue (20 uL/well) (Invitrogen, Cat DAL1100) was added for 6 h, and the plates were read with a fluorescence microplate reader at 546/580 nm (excitation/emission). For PBMC proliferation, cells were plated and activated as above but incubated for only 16 h prior to addition of Alamar Blue. Plates were read after 6 h.
As for `COc1nc(C)nc(NC(=O)NS(=O)(=O)c2ccccc2OCCCl)n1`, the outcome was inactive.
For `CCCCOC(=O)C(C)Oc1ccc(Oc2ccc(C(F)(F)F)cn2)cc1` (stereo not given), the outcome was inactive.
`O=C(Nc1ccc([N+](=O)[O-])cc1Cl)c1cc(Cl)ccc1O`: the AC50 (usually the concentration at which the activity in the assay is half-maximal) is 0.148 µM (active).
With `CCCCC(CC)CN1C(=O)C2C3C=CC(C3)C2C1=O` (stereo not given), the result was inactive.
For the molecule `CCCCCCC(C)OC(=O)COc1nc(F)c(Cl)c(N)c1Cl` (stereo not given), the AC50 was 31.2 µM (active).
For `CCC(O)=C1C(=O)CC(C(=O)O)CC1=O` (stereo not given), the outcome was inactive.
The same measure, in the same setting: under `COC(=O)c1c(Cl)nn(C)c1S(=O)(=O)NC(=O)Nc1nc(OC)cc(OC)n1` stands “inactive”; under `COC(=O)c1cccc(C)c1S(=O)(=O)NC(=O)Nc1nc(OCC(F)(F)F)nc(N(C)C)n1`, “inactive”; under `COCCO`, “inactive”.
As for `CCOC(=O)NCCOc1ccc(Oc2ccccc2)cc1`, the result was inactive.
On the same count and under the same terms, the entry for `COC(=O)c1ccc(CNS(C)(=O)=O)cc1S(=O)(=O)NC(=O)Nc1nc(OC)cc(OC)n1` is “inactive”; for `CCNc1nc(N)nc(Cl)n1` it is “inactive”; for `CSC(=O)c1cccc2nnsc12` it is “inactive”.
Still for that read-out and setting: under `OB(O)O` stands “inactive”.
As to `N#CSCSc1nc2ccccc2s1`, the AC50 is 5.3 µM (active) and 6.65 µM (active).
The same measure, in the same setting: the figure for `Oc1ccc(C(c2ccc(O)cc2)C(Cl)(Cl)Cl)cc1` is 31.4 µM (active).
For the molecule `O=C(c1ccccc1)C1CCCCC1`, the result was inactive.
The same measure, in the same setting: under `COC(=O)CSc1cc(N=c2sc(=O)n3n2CCCC3)c(F)cc1Cl` stands “inactive”; under `COC(=O)c1ccccc1C(=O)O`, “inactive”; under `CCOC(=O)C(C)Oc1ccc(Oc2cnc3cc(Cl)ccc3n2)cc1` (stereo not given), “inactive”.
On the same count and under the same terms, the entry for `CCCOC(=O)c1ccc(C(=O)OCCC)nc1` is “inactive”; for `C#C[C@]1(O)CC[C@H]2[C@@H]3CCC4=CC(=O)CC[C@@H]4[C@H]3CC[C@@]21CC` it is “inactive”.
Same read-out and setting: the entry for `S=C(S)NCCNC(=S)S.[Mn+2].[S-]C([S-])=NCCN=C([S-])[S-].[Zn+2]` is “inactive”.
As to `CC(C)(C)[C@@H](O)[C@@H](Cc1ccc(Cl)cc1)n1cncn1`, the result was inactive.
In the case of `CC(C)(c1ccc(O)cc1)c1ccc(O)cc1`, the result was inactive.
Consider `CCCOC(=O)NCCCN(C)C`, for which the outcome was inactive.
Turning to `CC(=O)[C@H]1CC[C@H]2[C@@H]3CCC4=CC(=O)CC[C@]4(C)[C@H]3CC[C@]12C`, the AC50 was 10 µM (active).
The same measure, in the same setting: under `CCCN(CCC)c1c([N+](=O)[O-])cc(C(F)(F)F)c(N)c1[N+](=O)[O-]` stands 33.1 µM (active).
Regarding `CCOC(=O)[C@H](C)Oc1ccc(Oc2nc3ccc(Cl)cc3o2)cc1`, the result was inactive.
For the molecule `O=C(O)c1ccccc1`, the outcome was inactive.
`Cc1nn(C)c(Oc2ccccc2)c1C=NOCc1ccc(C(=O)OC(C)(C)C)cc1`: the AC50 was 30.6 µM (active).
Regarding `COC(=O)c1ccc(I)cc1S(=O)(=O)NC(=O)Nc1nc(C)nc(OC)n1`, the result was inactive.
Turning to `CN(C)C(=O)Nc1ccc(Cl)c(Cl)c1`, the result was inactive.
Still for that read-out and setting: the entry for `CCCN(CCC)C(=O)SCC` is “inactive”; for `C#CCOC(=O)[C@@H](C)Oc1ccc(Oc2ncc(Cl)cc2F)cc1` it is “inactive”.
Same read-out and setting: under `N[C@@H](Cc1cc(I)c(Oc2ccc(O)c(I)c2)c(I)c1)C(=O)O` stands “inactive”; under `c1ccc2[nH]c(-c3cscn3)nc2c1`, “inactive”; under `CCC(C)OC(=O)N1CCCCC1CCO` (stereo not given), “inactive”.
On the same count and under the same terms, under `CC(=O)S[C@@H]1CC2=CC(=O)CC[C@]2(C)[C@H]2CC[C@@]3(C)[C@@H](CC[C@@]34CCC(=O)O4)[C@H]12` stands “inactive”.
For the molecule `CCOC(=O)COc1cc(-n2ncc(C(F)(F)F)c(C)c2=O)c(F)cc1Cl`, the result was inactive.
